Source: PubChem BioAssay
Values without a mark were called inactive. Activity calls are given as the source filed them.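 The calls were made as follows, unless noted: active = mean inhibition above 46.68%, the untreated control wells mean plus 3 SD; inactive = the rest.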

Assays:
[1] = target: Nuclear receptor coactivator 1 (Homo sapiens) (UniProt Q15788); assay: NCOA1 GAL4-fusion reporter inhibition – cell-based, luminescence, quadruplicate, confirmation (AID 588820); conditions: HEK293 GAL4-SRC1 luciferase reporter, at 3.6 µM, stronger effect = higher value;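 also: 0% = DMSO wells and 100% = gossypol 36 µM treated wells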
Sequence of Nuclear receptor coactivator 1 (Homo sapiens) (Q15788 whole entry, looked up, the tested form may be a part): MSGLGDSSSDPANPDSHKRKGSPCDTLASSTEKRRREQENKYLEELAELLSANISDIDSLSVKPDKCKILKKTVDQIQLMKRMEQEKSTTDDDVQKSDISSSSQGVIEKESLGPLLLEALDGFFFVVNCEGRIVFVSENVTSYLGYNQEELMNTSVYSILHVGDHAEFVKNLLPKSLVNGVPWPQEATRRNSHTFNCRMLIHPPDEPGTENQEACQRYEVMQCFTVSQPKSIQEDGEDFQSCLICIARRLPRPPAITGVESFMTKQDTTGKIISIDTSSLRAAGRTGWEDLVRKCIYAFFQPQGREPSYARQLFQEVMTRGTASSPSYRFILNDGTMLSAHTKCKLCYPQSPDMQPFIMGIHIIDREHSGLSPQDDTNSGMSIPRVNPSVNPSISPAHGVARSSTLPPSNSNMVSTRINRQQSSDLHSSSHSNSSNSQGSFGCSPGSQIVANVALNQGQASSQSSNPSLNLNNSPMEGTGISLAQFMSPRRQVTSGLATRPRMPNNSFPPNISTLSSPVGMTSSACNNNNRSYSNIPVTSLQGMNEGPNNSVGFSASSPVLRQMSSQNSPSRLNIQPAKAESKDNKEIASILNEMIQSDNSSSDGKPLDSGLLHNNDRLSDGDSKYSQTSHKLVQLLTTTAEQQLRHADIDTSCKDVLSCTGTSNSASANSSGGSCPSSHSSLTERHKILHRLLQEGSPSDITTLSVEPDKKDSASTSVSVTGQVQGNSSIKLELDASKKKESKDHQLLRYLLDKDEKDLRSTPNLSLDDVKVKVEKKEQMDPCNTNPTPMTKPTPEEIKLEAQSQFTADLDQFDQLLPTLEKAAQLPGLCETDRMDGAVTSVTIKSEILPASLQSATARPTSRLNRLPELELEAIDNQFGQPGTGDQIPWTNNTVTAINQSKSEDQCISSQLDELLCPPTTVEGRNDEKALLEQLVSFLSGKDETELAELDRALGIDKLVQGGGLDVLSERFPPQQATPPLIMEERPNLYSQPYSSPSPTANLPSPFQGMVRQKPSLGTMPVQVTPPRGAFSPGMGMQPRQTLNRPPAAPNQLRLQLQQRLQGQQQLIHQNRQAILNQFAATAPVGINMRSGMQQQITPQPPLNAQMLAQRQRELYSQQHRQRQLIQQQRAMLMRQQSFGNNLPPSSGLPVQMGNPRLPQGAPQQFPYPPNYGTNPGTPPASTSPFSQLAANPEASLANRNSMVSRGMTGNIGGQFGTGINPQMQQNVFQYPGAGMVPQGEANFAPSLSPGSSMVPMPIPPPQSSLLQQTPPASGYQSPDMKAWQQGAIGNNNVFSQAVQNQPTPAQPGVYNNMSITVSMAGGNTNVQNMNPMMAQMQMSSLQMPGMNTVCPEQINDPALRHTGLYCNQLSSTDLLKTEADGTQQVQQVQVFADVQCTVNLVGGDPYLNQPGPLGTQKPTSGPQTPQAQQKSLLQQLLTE

[2] = repression of VP16-driven luciferase reporter – cell-based, luminescence, high throughput, counter-screen for SRC1 inhibitor project (AID 588824; in the data active = inhibition above about 25%); conditions: cell-based VP16 transactivation luciferase luminescence; at 3.6 µM; stronger effect = higher value

COc1cc(OC)c(NS(=O)(=O)c2ccc(Cl)c(C(=O)OC(C)C(=O)N3CCCC3)c2)cc1Cl (stereo not given)
inhibition [1]: -10.2% | inhibition [2]: 10.7%

Cn1c(/C=N/NC(=O)c2ccccc2Br)nc2ccccc21
inhibition [1]: 4.29% | inhibition [2]: 15.7%

COc1ccc(C)cc1S(=O)(=O)N1CCCC(N2CCN(c3ccccc3)CC2)C1 (stereo not given)
inhibition [1]: 2.59% | inhibition [2]: 6.89%

C(=N\Nc1nc2ccccc2[nH]1)/c1ccc2ncccc2c1
inhibition [1]: -40.4% | inhibition [2]: -63.6%

Cc1nc(N)c(C#N)c(-c2cccnc2)c1C
inhibition [1]: 46.4% | inhibition [2]: 26.5% (active)

COc1ccc(OC)c(S(=O)(=O)N2CCN(c3ccccc3)CC2)c1
inhibition [1]: -2.63% | inhibition [2]: -1.07%

CCCn1c(=O)c(C(=O)NC(C)c2ccccc2)c(O)c2ccccc21 (stereo not given)
inhibition [1]: -10.4% | inhibition [2]: -9.6%

CS(=O)(=O)Nc1cccc(NC(=O)C2Cc3c(-c4ccco4)ccnc3O2)c1 (stereo not given)
inhibition [1]: 22.6% | inhibition [2]: 14.9%

C=CCc1cccc(/C=N/NC(=O)C(C)Nc2ccc(C)cc2)c1O (stereo not given)
inhibition [1]: 6.49% | inhibition [2]: 8.01%

CN(C)S(=O)(=O)c1ccc(Cl)c(NC(=O)CN2C(=O)NC(C)(C3CC3)C2=O)c1 (stereo not given)
inhibition [1]: -2.39% | inhibition [2]: -2.88%

CCc1ccc(CN(C)C(=O)C2CCC(=O)N(CC3CCCCC3)C2)cc1 (stereo not given)
inhibition [1]: -5.12% | inhibition [2]: 2.92%

O=C(CSc1nc(-c2cccs2)cc(C(F)(F)F)n1)Nc1cc(OCC(F)(F)C(F)F)cc([N+](=O)[O-])c1
inhibition [1]: 17.1% | inhibition [2]: -0.51%

Cc1oc(C(C)(C)C)cc1C(=O)N1CCN(c2ccc(C(F)(F)F)cn2)CC1
inhibition [1]: 0.89% | inhibition [2]: 15.2%

COc1ccc(-c2csc(N3CCN(c4cc(C)nc5ccccc45)CC3)n2)cc1OC
inhibition [1]: -18% | inhibition [2]: 20.4%

CCC(Oc1ccccc1)C(=O)Nc1cc(C(F)(F)F)ccc1N1CCOCC1 (stereo not given)
inhibition [1]: 10.6% | inhibition [2]: 1.21%

O=C(Cc1cccs1)N(CC1CCCO1)C1(C(=O)NC2CCCC2)CCCCC1 (stereo not given)
inhibition [1]: 3.51% | inhibition [2]: 17.6%

N=c1c(C(=O)NCCc2ccccc2)cc2c(=O)n3ccccc3nc2n1CCCN1CCOCC1
inhibition [1]: 6.5% | inhibition [2]: 18.9%

CCOC(=O)CNC(c1ccccc1)c1cc(Br)ccc1NC(C)=O (stereo not given)
inhibition [1]: -0.66% | inhibition [2]: 4.71%

COc1cc2c(cc1NC(=O)/C=C/c1cc(OC)c(OC)c(OC)c1)oc1ccccc12
inhibition [1]: 3.29% | inhibition [2]: -2.37%

Cc1cccc(NC(=O)c2cc(S(=O)(=O)N(C)c3ccc(F)cc3)ccc2Cl)n1
inhibition [1]: -17.6% | inhibition [2]: -4.3%

COc1ccc(OCC(=O)Nc2ccc3c(c2)n(C)c(=O)n3C)cc1
inhibition [1]: -14.2% | inhibition [2]: -5.89%

COc1ccc(OC)c(/C=C2\NC(=O)NC2=O)c1
inhibition [1]: 29.5% | inhibition [2]: 15.5%

c1ccc(CC2CCN(c3ncnc4sccc34)CC2)cc1
inhibition [1]: -13.8% | inhibition [2]: 29.4% (active)

CCC(C)c1ccc(C(C)NC(=S)NCc2ccc(F)cc2)cc1 (stereo not given)
inhibition [1]: -3.08% | inhibition [2]: -3.56%

Cc1ccc(C2/C(=C(\O)c3ccc4c(c3)OCCO4)C(=O)C(=O)N2Cc2cccnc2)cc1 (stereo not given)
inhibition [1]: -15.5% | inhibition [2]: -9.56%

O=C(CN1CCN(Cc2ccc(Cl)cc2)C1=O)NCCCN1CCOCC1
inhibition [1]: -13.2% | inhibition [2]: -10.7%

Cc1cc(C)n(-c2ccc(C(=O)Nc3ccc(S(=O)(=O)NCc4ccco4)cc3)cc2)n1
inhibition [1]: -5.13% | inhibition [2]: 24.2%

Fc1cccc(Cl)c1Cn1nnc2c(NCc3ccncc3)ncnc21
inhibition [1]: -0.7% | inhibition [2]: 4.51%

CCC(Cc1ccccc1)NC(=O)CCNS(=O)(=O)c1cc(Br)cnc1N (stereo not given)
inhibition [1]: 0.75% | inhibition [2]: 5.04%

COCCn1cnc2c1c(=O)n(Cc1ccccc1C#N)c(=O)n2Cc1ccccc1
inhibition [1]: -22.2% | inhibition [2]: 1.6%

CCCC(=O)N1CCCC(c2cc(C(=O)Nc3ccccc3)no2)C1 (stereo not given)
inhibition [1]: -49.1% | inhibition [2]: -30.6%

CC(=O)Nc1ccc(NC(=O)C2Cc3c(-c4ccco4)ccnc3O2)cc1 (stereo not given)
inhibition [1]: 3.04% | inhibition [2]: 8.12%

Cc1ccc(-c2c[n+]3c(n2-c2ccccc2)CCC3)cc1
inhibition [1]: 10.5% | inhibition [2]: 20.3%

COc1cc(C(=O)NC(=S)NNC(=O)c2cnccn2)cc(OC)c1OC
inhibition [1]: 19.6% | inhibition [2]: -5.2%

O=C(NCc1ccccc1)C(c1ccccc1)N(Cc1cccs1)C(=O)c1cnccn1 (stereo not given)
inhibition [1]: -71.6% | inhibition [2]: -20.6%

COc1ccc(-c2csc3ncnc(N4CCN(CCO)CC4)c23)cc1
inhibition [1]: 0.84% | inhibition [2]: 9.88%

O=C(CSc1n[nH]c(-c2cccnc2)n1)Nc1ccc([N+](=O)[O-])cc1
inhibition [1]: -26.9% | inhibition [2]: -8.24%

CCc1nnc(NC(=O)CCC(=O)NCc2ccccc2Cl)s1
inhibition [1]: 10.2% | inhibition [2]: 6.37%

c1ccc2c(c1)ccc1ncccc12
inhibition [1]: 1.02% | inhibition [2]: 6.62%

Cc1ccc(NC(=O)c2cnc(N3CCN(c4ccccn4)CC3)c3ccccc23)c(Br)c1
inhibition [1]: -15.2% | inhibition [2]: 17.7%

CCCCCOc1ccc(/C=C/c2c([N+](=O)[O-])c(=O)n(C)c(=O)n2C)cc1
inhibition [1]: 23.6% | inhibition [2]: 22.4%

Cc1ccccc1CN1CCC(Oc2ccc(C(=O)NCc3ccccn3)cc2)CC1
inhibition [1]: -15.8% | inhibition [2]: 8.1%

CC1(C)Cc2nc(N)c(=O)sc2C1
inhibition [1]: -1.79% | inhibition [2]: 5.55%

CCOC(=O)c1c(-c2ccccc2)csc1NC(=O)c1nn(CC)cc1Br
inhibition [1]: -4.38% | inhibition [2]: -7.57%

Cc1cc(C)cc(NS(=O)(=O)c2ccc3[nH]c(=O)ccc3c2)c1
inhibition [1]: -17.7% | inhibition [2]: -3.07%

N#Cc1c(-c2ccccc2)c(C#N)c2nc3ccccc3n2c1N
inhibition [1]: 15.8% | inhibition [2]: 17.8%

N#Cc1ccc(Oc2ccc(C(F)(F)F)cc2NC(=O)c2ccc(F)cc2)cc1
inhibition [1]: 6.71% | inhibition [2]: 1.11%

CCN(C(=O)c1cccc(S(=O)(=O)N(C)C)c1)C12CC3CC(CC(C3)C1)C2
inhibition [1]: 14.8% | inhibition [2]: 19.5%

O=C(CNC(=O)c1ccco1)Nc1ccncc1
inhibition [1]: -25.7% | inhibition [2]: -3.08%

Cc1ccc2nc(C)c3c(c2c1)N(c1ccc(F)cc1)CC3
inhibition [1]: 16.4% | inhibition [2]: 30.5% (active)

O=C1Nc2cc(C(=O)NCC3CCCO3)ccc2S/C1=C/c1ccccc1F (stereo not given)
inhibition [1]: -7.31% | inhibition [2]: -5.02%

CCN(CC)CCNC(=O)CCN1N=C(c2ccccc2)CCC1=O
inhibition [1]: -4.6% | inhibition [2]: -9.8%

Cc1ccccc1C(=O)/C(C#N)=N/Nc1c(C)n(C)n(-c2ccccc2)c1=O
inhibition [1]: 34.3% | inhibition [2]: 21.1%

Brc1ccc2ncnc(NCc3ccco3)c2c1
inhibition [1]: 32.1% | inhibition [2]: 31.2% (active)

O=C(Nc1ccccc1N1CCOCC1)c1ccc(N2CCOCC2)c([N+](=O)[O-])c1
inhibition [1]: -19.5% | inhibition [2]: -16.2%

CN(C1CCCCC1)S(=O)(=O)c1ccc(NC(=O)C2CCCCC2)cc1
inhibition [1]: -0.79% | inhibition [2]: 11%

O=C(NCc1cccc(C(F)(F)F)c1)c1csc([C@@H]2O[C@H](CO)[C@H](O)[C@H](O)[C@H]2O)n1
inhibition [1]: -9.94% | inhibition [2]: -4.13%

CCN(CC(=O)Nc1ccccc1C(F)(F)F)C(=O)c1ccc2[nH]c3c(c2c1)CC(C)CC3 (stereo not given)
inhibition [1]: -11.7% | inhibition [2]: -8.04%

CCOC(=O)N1CCN(C(=O)c2cc(-c3ccncc3)nc3ccccc23)CC1
inhibition [1]: -21.2% | inhibition [2]: 3.82%

Cc1ccc(-n2ccc(-c3nn(-c4ccccc4)ccc3=O)n2)cc1
inhibition [1]: 6.13% | inhibition [2]: 13.3%

O=C(O)c1cc(=O)[nH]c2ccc(S(=O)(=O)Nc3ccc(F)cc3)cc12
inhibition [1]: -12.9% | inhibition [2]: 7.7%

Cc1ccc2oc(C(=O)NC3CCS(=O)(=O)C3)cc(=O)c2c1 (stereo not given)
inhibition [1]: -6.08% | inhibition [2]: -12.1%

Cc1ccc(C)c(S(=O)(=O)N2CCN(C(=O)C3CCN(C(=O)c4ccc(F)cc4)CC3)CC2)c1
inhibition [1]: -10.9% | inhibition [2]: 1.93%

O=C(COC(=O)CCC(=O)c1ccccc1)Nc1nnc(-c2ccccc2)o1
inhibition [1]: -19.6% | inhibition [2]: -8.55%

CC(Oc1ccccc1F)C(=O)NNC(=O)CC(C)c1ccccc1 (stereo not given)
inhibition [1]: 12.4% | inhibition [2]: 2.31%

COc1ccc(-n2nc(C(=O)NCC(=O)Nc3cc(OC)c(OC)c(OC)c3)c3ccccc3c2=O)cc1OC
inhibition [1]: -43.4% | inhibition [2]: -6.14%

CCOC(=O)c1ccc(S(=O)(=O)N2CCN(C(C)=O)CC2)cc1
inhibition [1]: -14.4% | inhibition [2]: -6.09%

CCN1C(=O)c2cccc3c(S(=O)(=O)Nc4ccc(O)c(C(=O)O)c4)ccc1c23
inhibition [1]: 5.84% | inhibition [2]: -15.2%

COc1ccc(/C=N/Nc2nc3ccccc3[nH]2)c(OC)c1OC
inhibition [1]: -27.8% | inhibition [2]: -23%

CCC(NC(=O)NC1CCCCC1)c1ccccc1 (stereo not given)
inhibition [1]: -16% | inhibition [2]: -3.88%
